Screens deposited in PubChem by several laboratories.
Hits are enriched below; roughly 27% of the tested compounds scored in any of these assays.
CYP2C9 activ = activators of human CYP2C9; P11712; recombinant CYP2C9, luciferin-H conversion, luminescence; hits give high values; factor 1 = untreated enzyme, 0 = blocked; activation factor at 5 µM; actives 1.4% (n = 96,000);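 active = activation factor of 2 or more for CYP2C9 at a 5 µM dose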;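 note: 0 = sulfaphenazole-blocked wells and 1 = vehicle-only wells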
CYP2C19 activ = cytochrome P450 2C19 (human) activation | P33261 | recombinant CYP2C19, luciferin-H EGE luminescence; hits give high values; 0 = fully inhibited enzyme, 1 = untreated enzyme | activation factor at 5 µM | 96,000 tested, under 10 active | AID 1025;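 active = activation factor of at least 2 at 5 µM in the primary screen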;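 note: 0 = wells with 2.5 mM tranylcypromine and 1 = vehicle-only wells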
Target sequence (P33261 whole entry, looked up): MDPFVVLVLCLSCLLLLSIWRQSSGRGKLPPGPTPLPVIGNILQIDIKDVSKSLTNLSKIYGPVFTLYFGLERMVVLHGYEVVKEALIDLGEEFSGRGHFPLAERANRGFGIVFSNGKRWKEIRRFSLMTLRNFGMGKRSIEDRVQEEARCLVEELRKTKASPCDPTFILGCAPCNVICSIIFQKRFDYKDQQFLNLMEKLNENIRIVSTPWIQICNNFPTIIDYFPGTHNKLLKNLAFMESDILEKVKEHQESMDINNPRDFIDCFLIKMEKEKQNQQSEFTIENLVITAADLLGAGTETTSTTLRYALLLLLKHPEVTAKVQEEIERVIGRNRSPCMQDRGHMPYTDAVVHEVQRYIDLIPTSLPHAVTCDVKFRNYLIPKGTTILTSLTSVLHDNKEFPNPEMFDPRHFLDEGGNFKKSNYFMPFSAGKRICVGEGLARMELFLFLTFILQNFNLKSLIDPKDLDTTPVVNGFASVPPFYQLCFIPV
Cav32 inh = human Cav3.2 channel inhibition, primary screen; O95180; Cav3.2-expressing cells, Fluo-4 calcium fluorescence FDSS; hits give low values; B-score at 10 µM; actives 4% (n = 100,000);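 active = single-dose well whose peak fluorescence ratio is a statistical outlier from its plate by either plate-standardised score or position-corrected B-score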
CYP2C9 inh = human CYP2C9 inhibition; CYP2C9 Supersomes, luciferin-H conversion, luminescence; inhibition, % at 5 µM; actives 20% (n = 96,000);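 active = blocking of liver enzyme CYP2C9 beyond about 50% at 5 µM, limit read from the data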
CYP2C19 inhib = blocks human cytochrome P450 2C19; P33261; CYP2C19 Supersomes, luciferin-H EGE luminescence, 30 min; inhibition, % at 5 µM; actives 21% (n = 96,000);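 active = CYP2C19 inhibition above a set limit at 5 µM in the primary screen, cut at about 50% in these data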;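 note: plate controls were negative control wells for no effect and 2.5 mM tranylcypromine positive control for full effect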
* hit, by the source's call; nt = no result shown.

SMILES	CYP2C9 activ	CYP2C19 activ	Cav32 inh	CYP2C9 inh	CYP2C19 inhib
COc1ccc(-c2cc(C(=O)OCC(=O)N(C)C)c3ccccc3n2)cc1	0.3	0.1	0.12	72*	88*
Oc1ccc(C2=Nn3c(nnc3-c3ccco3)SC2)cc1O	0.9	0.7	nt	11	29
CCOC(=O)c1sc(C)c2c1NC(c1ccc(N(C)C)cc1)NC2=O (stereo unspecified)	0.8	1.1	-3.6*	21	-15
O=S(=O)(Cc1cnc(Cl)s1)c1ccccc1	0.9	0.5	0.28	7	47
Cc1ccccc1Nc1nc(-c2sc(NC(=O)c3ccco3)nc2C)cs1	0.7	0.7	0.5	30	29
CCC(C)(C)n1nnnc1C(c1cc2cc3c(cc2[nH]c1=O)OCO3)N1CCN(C)CC1 (stereo unspecified)	0.9	1	0.14	12	0
COCCOC(=O)C1=C(C)NC(=O)NC1c1c(OC)ncnc1OC (stereo unspecified)	1	1	-0.48	1	0
Cc1cc(NC(=O)COc2nnc(-c3ccccc3)c3ccccc23)no1	0.4	0.5	-0.46	63*	52*
COC(=O)c1cc2ccsc2n1CC(=O)Nc1ccc(N(C)C)cc1	0.8	0.5	-0.095	22	53*
COc1ccc(C2CC(c3c(Cl)cccc3Cl)n3nc(N)nc3N2)cc1 (stereo unspecified)	1.1	0.4	0.36	-5	62*
N#Cc1nc(COc2ccccc2)oc1N1CCC(Cc2ccccc2)CC1	0.1	0.4	-5.6*	87*	55*
COc1cc(C2C(C(C)=O)=C(O)C(=O)N2c2ccc(C)cc2)ccc1O (stereo unspecified)	0.7	1.1	0.24	34	-14
CC(C)C(NS(=O)(=O)c1ccc2c3c(cccc13)C(=O)N2)C(=O)O (stereo unspecified)	1	1	-0.1	3	-1
Cc1ccc(C2c3c(oc4cc(C)c(C)cc4c3=O)C(=O)N2CCCN2CCOCC2)cc1 (stereo unspecified)	0.8	1	2.8	16	0
CCn1c(SCCOc2ccc(Cl)cc2)nnc1-c1cccs1	0.1	0	-5.2*	90*	96*
Cc1cccc(N(C)S(=O)(=O)c2ccc3c(c2)CCC(=O)N3)c1	0.9	0.7	0.12	6	28
CCOC(=O)CN(C(=O)CSc1nnc(COc2ccc(OC)cc2)n1C)c1ccccc1	0.6	1.1	0.58	35	-8
CCCN(CCC)S(=O)(=O)c1ccc(C(=O)Nc2ccc(OCC(=O)N3CCOCC3)cc2)cc1	0.2	0.8	0.035	80*	20
CCS(=O)(=O)Nc1c(C(=O)O)[nH]c2ccccc12	0.9	1	0.038	5	-2
CC(=O)Nc1ccc(Oc2cc(C#N)c(C#N)cc2N2CCOCC2)cc1	0.5	0.6	-1.1	53*	42
Cc1cccc(-n2c(Cc3cc(=O)[nH]c(=O)[nH]3)nnc2SCC(=O)NCC2CCCO2)c1 (stereo unspecified)	1.1	1.1	0.6	-6	-7
O=C(O)c1ccc(CSCc2c(F)cccc2Cl)o1	1.1	1.1	0.2	-11	-10
Cc1c(O)ccc(C(=O)COc2ccccc2F)c1O	1	0.3	-3.4	-2	69*
Cc1ccc(CC(NC(=O)c2ccccc2)C(=O)NCC(=O)O)cc1 (stereo unspecified)	1.2	1	-0.094	-23	-5
Cc1cccc(C)c1OCc1nnc(SCC(=O)Nc2nccs2)n1-c1ccccc1	1	1.1	1.5	-3	-14
SMILES	CYP2C9 activ	CYP2C19 activ	Cav32 inh	CYP2C9 inh	CYP2C19 inhib
O=C(CSc1ccc(Cl)cc1)N1CCN(c2ncc(C(F)(F)F)cc2Cl)CC1	0.2	0.6	-3.8*	81*	43
Nc1nc(SCC(=O)NC2CCCC2)[nH]c(=O)c1-c1ccccc1	0.8	0.7	0.081	17	29
COc1ccc(C2=Nn3c(nnc3-c3cccnc3)SC2)cc1	nt	nt	0.47	nt	nt
Cc1ccc(NC(=O)C2(c3ccccc3)CC2(Cl)Cl)cc1C (stereo unspecified)	0.7	0.3	nt	30	74*
O=C(CN1CCN(CCO)CC1)Nc1ccccc1	nt	nt	-0.32	nt	nt
CCOC(=O)N1CCC(NS(=O)(=O)c2cc(Br)cnc2N)CC1	0.2	0.6	-0.13	79*	36
